We go through 32 compounds from PubChem BioAssay AID431 (Sanford-Burnham Center for Chemical Genomics, 2006).

Out of some 63,000 compounds screened, about 1,100 (1.7%) were called active.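 How the source made its calls: active means compounds whose percent cytotoxicity in the single-dose primary screen, scaled between solvent and toxic-drug controls, exceeds 50; inactive means the rest.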 What follows is part of a selection rich in actives, with near analogues and random picks from the rest. Entries with a potency or affinity are not part of this list.

The nature of the assay: cytotoxicity in KRAS-transformed pancreatic duct cells, primary screen, cell-based, fluorescence, HTS (AID 431).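 Further: 0% = DMSO solvent wells and 100% = doxorubicin-treated wells.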 The following applies: HPDE-C7K KRASV12 cells, Alamar Blue viability, 48 h; at 10 µM; stronger effect = higher value.
With `COc1ccc(NC2C=CS(=O)(=O)C2)c(OC)c1` (configuration not stated), the cytotoxicity was 4.8% (inactive).

With `O=C(Nc1ncnc2sc3c(c12)CCCCC3)c1ccco1`, the cytotoxicity is 7.3% (inactive).

As for `C=CCn1c(NC(=O)c2ccccc2Cl)c(C#N)c2nc3ccccc3nc21`, the cytotoxicity was 7.7% (inactive).

As to `Cc1ccc(-n2nnc3c(SCC(=O)NCc4ccco4)ncnc32)cc1`, the cytotoxicity was 8.5% (inactive).

Regarding `CC1CCN(CCNC(=O)C2CCCN(S(=O)(=O)c3cccc4nonc34)C2)CC1` (configuration not stated), the cytotoxicity is -4.5% (inactive).

Consider `CC(=O)Nc1cccc(NC(=O)c2ccco2)c1`, for which the cytotoxicity was -14% (inactive).

For the compound `Cc1cccc(NC(=O)c2ccc(S(=O)(=O)N3CCCCC3)cc2)n1`, the cytotoxicity was 2.7% (inactive).

For the compound `CC(C)c1nc2sc3c(NCc4ccco4)ncnc3c2c2c1COC(C)(C)C2`, the cytotoxicity was -13.3% (inactive).

On to `COC(=O)C1=C(C)N(c2ccc(Cl)c(Cl)c2)C(=O)C1`, for which the cytotoxicity was 79% (active).

In the case of `O=C(COc1ccccc1Cl)NCc1ccncc1`, the cytotoxicity was -2.3% (inactive).

For the compound `FC(F)C(F)(F)C(F)(F)C(F)(F)c1cc(-c2ccccc2)n[nH]1`, the cytotoxicity was 82.9% (active).

Turning to `COc1ccccc1C(=O)N1CCN(S(=O)(=O)Cc2ccccc2)CC1`, the cytotoxicity is -0.3% (inactive).

Turning to `CCC1S/C(=C(\C#N)C(=O)NCc2ccco2)N(c2ccc(Br)cc2)C1=O` (configuration not stated), the cytotoxicity was -5.6% (inactive).

For `Cc1ccc2nc(NCc3ccccc3)[nH]c2c1`, the cytotoxicity is 85% (active).

On to `Cc1nc2c(C(=O)O)cnn2c(C)c1Cc1ccccc1F`, for which the cytotoxicity is -2.2% (inactive).

`CN(C)C=C1C(=O)c2ccccc2C1=O`: the cytotoxicity is 48% (inactive).

Take `C=CCn1c(=N)n(CC(=O)OC)c2ccccc21`: the cytotoxicity is 8.1% (inactive).

With `O=C(CN1CCN(C(=O)c2cccs2)CC1)NC1CCCCC1`, the cytotoxicity was -4.4% (inactive).

As to `CCCc1nnc(NC(=O)c2c(O)c3cccc4c3n(c2=O)CC4)s1`, the cytotoxicity was 43.6% (inactive).

Take `Cc1ccnc(SCC(=O)Nc2oc(-c3ccccc3)c(-c3ccccc3)c2C#N)n1`: the cytotoxicity was 29.2% (inactive).

For the compound `c1ccc(C2=Nn3c(nnc3-c3cc(-c4ccccc4)n[nH]3)SC2)cc1`, the cytotoxicity is -6.7% (inactive).

For `Clc1ccc(OCc2nc(-c3ccccn3)no2)c(Br)c1`, the cytotoxicity was 13.1% (inactive).

In the case of `CC(C)C(NS(=O)(=O)c1ccc2c(c1)oc(=O)n2C)C(=O)N1CCN(Cc2ccccc2)CC1` (configuration not stated), the cytotoxicity is 7.1% (inactive).

Take `O=C(O)COc1ccc2nsnc2c1Cl`: the cytotoxicity was -27.6% (inactive).

For `O=C(NCCCN1CCCC1=O)C1CCN(S(=O)(=O)N2CCOCC2)CC1`, the cytotoxicity was -9.6% (inactive).

Regarding `O=C(CN1CCN(c2ccccc2)CC1)Nc1cccc(C(F)(F)F)c1`, the cytotoxicity was 4.9% (inactive).

As to `COc1cc(C(=O)Nc2cccc(-c3nc4cc(C)ccc4o3)c2C)cc(OC)c1OC`, the cytotoxicity was 14.3% (inactive).

For `Cn1c(-c2ccc(F)cc2)cnc1SCC(=O)N1CCCCC1`, the cytotoxicity is -5.4% (inactive).

On to `COc1ccc(OC)c(S(=O)(=O)N2CCc3ccccc32)c1`, for which the cytotoxicity is 18.5% (inactive).

For `CCOc1ccccc1CN(Cc1ccco1)S(=O)(=O)c1ccc(-n2cnnn2)c(OC)c1`, the cytotoxicity is 53.2% (active).

Take `COCCn1c(N)c(C(=O)NCC2CCCO2)c2nc3ccccc3nc21` (configuration not stated): the cytotoxicity is 15.6% (inactive).

For `COc1ccc(-n2nnnc2-c2cccc(OC)c2)cc1`, the cytotoxicity was 60.7% (active).
